Unmarked numbers belong to inactive results. No rule for the calls is given here.

Here are results for 18 molecules from PubChem BioAssay.

Sequence of Pantothenate synthetase (Mycobacterium tuberculosis (strain ATCC 25618 / H37Rv)) (P9WIL5 whole entry, looked up): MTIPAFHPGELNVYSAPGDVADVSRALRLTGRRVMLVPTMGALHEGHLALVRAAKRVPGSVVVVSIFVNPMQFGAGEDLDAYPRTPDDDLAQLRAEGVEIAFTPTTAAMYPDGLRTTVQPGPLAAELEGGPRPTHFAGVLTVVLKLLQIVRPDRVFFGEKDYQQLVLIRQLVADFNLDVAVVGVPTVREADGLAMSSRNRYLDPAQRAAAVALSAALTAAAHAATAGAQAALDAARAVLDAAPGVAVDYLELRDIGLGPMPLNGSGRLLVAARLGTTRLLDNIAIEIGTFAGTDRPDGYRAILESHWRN

This assay addresses Pantothenate synthetase (Mycobacterium tuberculosis (strain ATCC 25618 / H37Rv)) (UniProt P9WIL5). The assay is described as follows: Coupled enzyme confirmation of inhibitors against recombinant Mtb PanC (AID 375).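 Also: 0% = full reaction with vehicle and 100% = no enzyme background.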 To be noted: coupled enzyme assay; at 10 µM, stronger effect = higher value.
Turning to `Cn1c(-c2cc(Br)ccc2O)n[nH]c1=S`, the inhibition is 2%.

For the molecule `O=C(Nc1nccs1)NC(C(F)(F)F)C(F)(F)F`, the inhibition was 7%. `O=C(Cn1ccc2ccccc2c1=O)Nc1ccc2c(c1)OCO2`: the inhibition was 6%. With `CCOc1cc(C(=O)NCc2ccncc2)cc(OCC)c1OCC`, the inhibition was 9%. Consider `Cc1cc(N2C(=O)C3C4C=CC(C4)C3C2=O)ccc1Br` (stereo not drawn), for which the inhibition is 0%. Consider `COc1ccc(N(CC(=O)Nc2ccccc2SC)S(C)(=O)=O)cc1OC`, for which the inhibition was 2%.

`CCCCOc1ccc(-c2nnn(C(C)(C)C(=O)OC)n2)cc1`: the inhibition is 5%. In the case of `COc1cccc2sc(NC(=O)c3ccc(S(=O)(=O)N4CCOCC4)cc3)nc12`, the inhibition was 1%. `COCCNC(=O)C(c1ccc(C)o1)N(Cc1cccs1)C(=O)c1snc(C(N)=O)c1N` (stereo not drawn): the inhibition was 4%. For `CC(=O)Nc1ccc(Oc2ccc3nc(C)[nH]c3c2)cc1`, the inhibition was 0%. Under `CC(=O)N1CCN=C1SCc1c(F)cccc1Cl` stands 2%; under `O=C1NCC(COCc2ccccc2)O1` (stereo not drawn), 3%. Consider `COC(=O)Cc1cc(=O)[nH]c(Nc2nc3ccccc3o2)n1`, for which the inhibition is 0%. Turning to `CC1(C)CC(=O)C(C=Nc2ccncc2)=C(O)C1`, the inhibition is 0%. Under `COc1ccc(S(=O)(=O)N2CCCC2C(=O)Nc2ccc(O)cc2)cc1` (stereo not drawn) stands 0%; under `CCN1CCN(c2nc3c(c(=O)[nH]c(=O)n3C)n2CCSc2nc3ccccc3s2)CC1`, 3%. Regarding `CCOc1cc(C(=O)N(C)Cc2cc3ccccc3[nH]c2=O)cc(OCC)c1OCC`, the inhibition is 7%.

Regarding `Cn1nc(-c2ccc(C(=O)NCC3CCCO3)cc2)c2ccccc2c1=O` (stereo not drawn), the inhibition was 4%.
